# Laboratory results from PubChem BioAssay (NCI).
# Several values for one entry are separate records, joined by “and”; a condition that tells them apart may be missing. Identical values can stand only once. About 83,000 compounds went through this panel and 20% of them were active in at least one assay; those are over-represented in the sample as a whole.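 Each cell line was grown in a 96-well plate and treated with one concentration of compound for 48 hours. Values below 10 were considered active.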 Activity calls are given as the source filed them.
# What was measured:
# Experiment in all cases: NCI-60 one-dose screen, 48 h (100 = growth as untreated, 0 = no growth, -100 = all killed)
# NCI-H23 lung = system: NCI-H23 lung
# NCI-H226 lung = system: NCI-H226 lung
# Procedure: (§1) Growth inhibition of the NCI-H226 human Non-Small Cell Lung tumor cell line is measured as a screen for anti-cancer activity. Cells are grown in 96 well plates and exposed to the test compound for 48 hours. Compounds are tested at a single concentration, which is 10^-5 M for most compounds. The reported endpoint is percent growth (GI% or GIPRCNT), where numbers from 0 - 100% represent growth inhibition, and numbers from -100% - 0 represent cell death. For example, a value of 40 represents 60% growth inhibition. A value of 0 means no net growth occurred over the course of the experiment. A value of -40 indicates 40% of cells at the beginning of the experiment died by the end of the experiment. A value of -100 means all cells are dead at the end of the experiment.
# (§2) NCI-60 Human Tumor Cell Lines Screen was performed using the standard one-dose NCI protocol, which is described in more detail at https://dtp.cancer.gov/discovery_development/nci-60/default.htm.
# (§3) Compounds with GIPRCNT values below 10 were considered active. Activity score was based on GIPRCNT using the following formula: […]
# (§4) Score is 0 for GIPRCNT values of 100 or above, 50 for GIPRCNT values of 0, and 100 for GIPRCNT values of -100.
# NCI-H322M lung = system: NCI-H322M lung
# HOP-62 NSCLC = system: HOP-62 NSCLC
# NCI-H460 lung = system: NCI-H460 lung
# HOP-92 NSCLC = system: HOP-92 NSCLC
# NCI-H522 lung = system: NCI-H522 lung
# Procedure: as §1, with “NCI-H522” for “NCI-H226”
# as §2, §3, §4
# A549/ATCC NSCLC = system: A549/ATCC NSCLC
# 786-0 renal = system: 786-0 renal
# COLO 205 colon = system: COLO 205 colon
compound,measurement,setting,value
CN(Cc1cnc2nc(N)nc(N)c2n1)c1ccc(C(=O)N[C@@H](CCC(=O)O)C(=O)O)cc1,growth,NCI-H23 lung; 2.5 µM,20.9% (inactive)
same,growth,NCI-H23 lung; 10 µM,31.7% (inactive)
same,growth,NCI-H226 lung; 2.5 µM,39.6% (inactive)
same,growth,NCI-H226 lung; 10 µM,35.1% (inactive)
same,growth,NCI-H322M lung; 2.5 µM,53.6% (inactive)
same,growth,NCI-H322M lung; 10 µM,52.6% (inactive)
same,growth,HOP-62 NSCLC; 2.5 µM,30.6% (inactive)
same,growth,HOP-62 NSCLC; 10 µM,32.1% (inactive)
same,growth,NCI-H460 lung; 2.5 µM,23.5% (inactive)
same,growth,NCI-H460 lung; 10 µM,20.7% (inactive)
same,growth,HOP-92 NSCLC; 2.5 µM,32.6% (inactive)
same,growth,HOP-92 NSCLC; 10 µM,25.1% (inactive)
same,growth,NCI-H522 lung; 2.5 µM,47% (inactive)
same,growth,NCI-H522 lung; 10 µM,35.3% (inactive)
same,growth,A549/ATCC NSCLC; 2.5 µM,31% (inactive)
same,growth,A549/ATCC NSCLC; 10 µM,22.8% (inactive)
same,growth,786-0 renal; 2.5 µM,11.7% (inactive)
same,growth,786-0 renal; 10 µM,12.3% (inactive)
same,growth,COLO 205 colon; 2.5 µM,50.5% (inactive)
same,growth,COLO 205 colon; 10 µM,44.1% (inactive)
CC[C@@]1(O)C(=O)OCc2c1cc1n(c2=O)Cc2cc3c(CN(C)C)c(O)ccc3nc2-1,growth,NCI-H23 lung; 10 µM,-15.6% (active) and 1.45% (active)
same,growth,NCI-H226 lung; 10 µM,-48.3% (active) and -34.1% (active)
same,growth,NCI-H322M lung; 10 µM,3.52% (active) and -20.1% (active)
same,growth,HOP-62 NSCLC; 10 µM,-7.57% (active) and -9.48% (active)
same,growth,NCI-H460 lung; 10 µM,2.05% (active) and -6.71% (active)
same,growth,NCI-H522 lung; 10 µM,-57% (active)
same,growth,A549/ATCC NSCLC; 10 µM,-30.7% (active) and 4.5% (active)
same,growth,786-0 renal; 10 µM,5.59% (active) and -13.2% (active)
same,growth,COLO 205 colon; 10 µM,9.58% (active)
COc1ccc2sc3cccc(NCCN(C)C)c3c(=O)c2c1,growth,NCI-H23 lung; 10 µM,60.9% (inactive) and 19.2% (inactive)
same,growth,NCI-H226 lung; 10 µM,59.2% (inactive) and 13.7% (inactive)
same,growth,NCI-H322M lung; 10 µM,41.2% (inactive) and 12.5% (inactive)
same,growth,HOP-62 NSCLC; 10 µM,48.4% (inactive) and -70.3% (active)
same,growth,NCI-H460 lung; 10 µM,21.5% (inactive) and -76.7% (active)
same,growth,HOP-92 NSCLC; 10 µM,24.9% (inactive) and -9.03% (active)
same,growth,NCI-H522 lung; 10 µM,-20.9% (active)
same,growth,A549/ATCC NSCLC; 10 µM,25% (inactive) and -23.4% (active)
same,growth,786-0 renal; 10 µM,60% (inactive) and 1.78% (active)
same,growth,COLO 205 colon; 10 µM,-17.3% (active) and -81.8% (active)
CC/C(=C(\c1ccccc1)c1ccc(OCCN(C)C)cc1)c1ccccc1,growth,NCI-H23 lung; 10 µM,60.3% (inactive)
same,growth,NCI-H23 lung; 12.5 µM,-47.7% (active)
same,growth,NCI-H226 lung; 10 µM,92.5% (inactive)
same,growth,NCI-H226 lung; 12.5 µM,51.3% (inactive)
same,growth,NCI-H322M lung; 10 µM,76% (inactive)
same,growth,NCI-H322M lung; 12.5 µM,11.7% (inactive)
same,growth,HOP-62 NSCLC; 10 µM,43.1% (inactive)
same,growth,HOP-62 NSCLC; 12.5 µM,-91.2% (active)
same,growth,NCI-H460 lung; 10 µM,2.39% (active)
same,growth,NCI-H460 lung; 12.5 µM,-66.8% (active)
same,growth,HOP-92 NSCLC; 12.5 µM,9.65% (active)
same,growth,NCI-H522 lung; 10 µM,46.6% (inactive)
same,growth,NCI-H522 lung; 12.5 µM,-46.4% (active)
same,growth,A549/ATCC NSCLC; 10 µM,49.8% (inactive)
same,growth,A549/ATCC NSCLC; 12.5 µM,-44.9% (active)
same,growth,786-0 renal; 10 µM,-41% (active)
same,growth,786-0 renal; 12.5 µM,-95.2% (active)
same,growth,COLO 205 colon; 10 µM,-89% (active)
same,growth,COLO 205 colon; 12.5 µM,-71.9% (active)
